{"source": "PubChem BioAssay (NCATS)", "note": "Records with an inconclusive call do not appear. Unmarked numbers belong to inactive results. Calls come from the whole dose curve; as a rule, active = well fitted curve in the direction sought with a large enough effect; inconclusive = small, poorly fitted or top-dose-only effect, or another doubt; inactive = no such curve, though single readings can be large; an effect the other way counts as inactive or inconclusive."}
{"target": "Protein phosphatase 1D (Homo sapiens) (UniProt O15297)", "sequence (O15297 whole entry, looked up)": "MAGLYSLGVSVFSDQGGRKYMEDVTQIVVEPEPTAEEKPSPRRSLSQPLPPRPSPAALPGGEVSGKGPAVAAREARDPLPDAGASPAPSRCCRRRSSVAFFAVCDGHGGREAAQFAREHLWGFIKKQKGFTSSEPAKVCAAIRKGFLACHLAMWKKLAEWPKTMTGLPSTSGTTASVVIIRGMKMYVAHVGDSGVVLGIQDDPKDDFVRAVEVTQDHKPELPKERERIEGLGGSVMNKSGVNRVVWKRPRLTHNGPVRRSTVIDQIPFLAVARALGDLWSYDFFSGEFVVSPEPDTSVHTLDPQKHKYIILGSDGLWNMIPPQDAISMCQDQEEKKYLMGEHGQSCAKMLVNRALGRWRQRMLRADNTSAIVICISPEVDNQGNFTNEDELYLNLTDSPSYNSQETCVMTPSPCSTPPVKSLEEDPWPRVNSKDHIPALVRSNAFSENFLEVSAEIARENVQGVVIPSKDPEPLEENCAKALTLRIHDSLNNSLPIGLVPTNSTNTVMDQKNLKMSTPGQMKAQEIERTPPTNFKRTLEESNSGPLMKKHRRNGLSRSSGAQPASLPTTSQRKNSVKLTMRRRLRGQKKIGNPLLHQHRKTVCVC", "experiment": "Rhodamine-PBP qHTS Assay for Modulators of WT P53-Induced Phosphatase 1 (WIP1) (AID 1347425); note: % of control where 0% means no effect", "conditions": "recombinant WIP1, Rhodamine-PBP phosphate fluorescence, real-time; series mostly up to 57.5 µM; activity change, negative = inhibition: at the top concentration", "in_short": "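Steps: enzyme with Rh-PBP sensor and compounds, room-temperature incubation of 1 hr, baseline read, addition of VEPPL-pS-QETFS (10 uM final), kinetic fluorescence reads at 525/598 nm. Activity equals final minus baseline signal.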"}
{"compound": "C[C@@H]1O[C@@H](OC[C@H]2O[C@@H](Oc3c(-c4ccc(O)c(O)c4)oc4cc(O)cc(O)c4c3=O)[C@H](O)[C@@H](O)[C@@H]2O)[C@H](O)[C@H](O)[C@H]1O", "activity change, negative = inhibition": "-4.41%"}
{"compound": "Cc1onc(-c2ccccc2)c1-c1ccc(S(N)(=O)=O)cc1", "activity change, negative = inhibition": "10.2%"}
{"compound": "CCCCCOC(=O)Nc1nc(=O)n([C@@H]2O[C@H](C)[C@@H](O)[C@H]2O)cc1F", "activity change, negative = inhibition": "13.5%"}
{"compound": "OCC(O)CS", "note": "(stereo not drawn)", "activity change, negative = inhibition": "8.58%"}
{"compound": "Cc1c(I)c(=O)n(-c2ccccc2)n1C", "activity change, negative = inhibition": "6.57%"}
{"compound": "NC(N)=NCCN1CCCCCCC1", "activity change, negative = inhibition": "1.78% [at 0.575 µM]"}
{"compound": "CC(C)NC[C@@H](O)COc1ccc(CC(N)=O)cc1", "activity change, negative = inhibition": "12.7%"}
{"compound": "O=C(O)COC(=O)Cc1ccccc1Nc1c(Cl)cccc1Cl", "activity change, negative = inhibition": "-21.6%"}
{"compound": "CN(C(=O)c1c(O)c2ccccc2n(C)c1=O)c1ccccc1", "activity change, negative = inhibition": "14.3%"}
{"compound": "O=S1(=O)OC(c2ccc(O)cc2)(c2ccc(O)cc2)c2ccccc21", "activity change, negative = inhibition": "2.05%"}
{"compound": "C/C=C1\\[C@H]2C=C(C)C[C@]1(N)c1ccc(=O)[nH]c1C2", "activity change, negative = inhibition": "-1.47%"}
{"compound": "COc1ccc(NS(=O)(=O)c2ccc(N)cc2)nn1", "activity change, negative = inhibition": "6.33%"}
{"compound": "O=C(O)CCCCC1CCSS1", "note": "(stereo not drawn)", "activity change, negative = inhibition": "9.94%"}
{"compound": "NC(=O)CC[C@@H](N)C(=O)O", "activity change, negative = inhibition": "13%"}
{"compound": "CC1(C)S[C@@H]2[C@H](N=CN3CCCCCC3)C(=O)N2[C@H]1C(=O)O", "activity change, negative = inhibition": "11.7%"}
{"compound": "O=C(O)/C=C/c1ccc(Cn2ccnc2)cc1", "activity change, negative = inhibition": "16.8%"}
{"compound": "C[C@]1(Cn2ccnn2)[C@H](C(=O)O)N2C(=O)C[C@H]2S1(=O)=O", "activity change, negative = inhibition": "4.79%"}
{"compound": "Cc1cc(=O)[nH]c(=S)[nH]1", "activity change, negative = inhibition": "2.24%"}
{"compound": "CC(CN(C)C)C(C)(O)Cc1ccc(Cl)cc1", "note": "(stereo not drawn)", "activity change, negative = inhibition": "2.32%"}
{"compound": "O=C(O)C(S)C(S)C(=O)O", "note": "(stereo not drawn)", "activity change, negative = inhibition": "-1.54%"}
{"compound": "CC(=O)N[C@H]1[C@H]([C@H](O)[C@H](O)CO)OC(C(=O)O)=C[C@@H]1N=C(N)N", "activity change, negative = inhibition": "15.3%"}
{"compound": "C=CCNC(N)=S", "activity change, negative = inhibition": "10.5%"}
{"compound": "O=C(O)Cc1cn(-c2ccccc2)nc1-c1ccc(Cl)cc1", "activity change, negative = inhibition": "-19.1%"}
{"compound": "O=C(/C=C/c1ccccc1)OCc1ccccc1", "activity change, negative = inhibition": "8.58%"}
{"compound": "O=C(O)Cc1ccc(CCNS(=O)(=O)c2ccc(Cl)cc2)cc1", "activity change, negative = inhibition": "-8.27%"}
{"compound": "CCOC(=O)[C@H](CCc1ccccc1)N[C@@H](C)C(=O)N1CCC[C@H]1C(=O)O", "activity change, negative = inhibition": "-6.64%"}
{"compound": "CC(C)CCOC(=O)c1ccc(N(C)C)cc1", "activity change, negative = inhibition": "1.08%"}
{"compound": "C[n+]1ccccc1/C=N/O", "activity change, negative = inhibition": "-4.85%"}
{"compound": "C/C=C/C(=O)N(CC)c1ccccc1C", "activity change, negative = inhibition": "3.48%"}
{"compound": "Cc1ccsc1C(=CCCN1CCC[C@@H](C(=O)O)C1)c1sccc1C", "activity change, negative = inhibition": "11.3%"}
{"compound": "Cc1c(NC(=O)c2cccnc2)c(=O)n(-c2ccccc2)n1C", "activity change, negative = inhibition": "10.9%"}
{"compound": "O=c1[nH]c(=O)n([C@H]2C[C@H](O)[C@@H](CO)O2)cc1I", "activity change, negative = inhibition": "15.4%"}
{"compound": "OCCN1C[C@H](O)[C@@H](O)[C@H](O)[C@H]1CO", "activity change, negative = inhibition": "6.18%"}
{"compound": "COc1ccc(Cc2cnc(N)nc2N)cc1OC", "activity change, negative = inhibition": "3.63%"}
{"compound": "Nc1ccc(S(=O)(=O)c2ccc(N)cc2)cc1", "activity change, negative = inhibition": "2.7%"}
{"compound": "CN1CCN(C(=O)C2CCCCC2)CC1", "activity change, negative = inhibition": "9.42%"}
{"compound": "O=C(O)CCC(=O)O", "activity change, negative = inhibition": "11.5%"}
{"compound": "CC(=O)Oc1cccc(C)c1", "activity change, negative = inhibition": "6.78%"}
{"system": "not listed separately", "experiment": "Primary qHTS for inhibitors of La Crosse Virus (LACV) - induced cell death in SH-SY5Y cells (AID 1508616);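 note: top concentration of the series differs between compounds; 0% = infected DMSO wells and 100% = uninfected DMSO wells; higher means more rescue of cells from virus-induced death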", "conditions": "SH-SY5Y LACV cytopathicity rescue, ATP luminescence, 6 d; series mostly up to 4.29 µM; activity change: at the top concentration", "in_short": "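SH-SY5Y, 6000 cells/well; cpd via pin tool in DMSO; LACV 0.01 MOI; 6 d 37C 5% CO2; ATPLite, 5 min RT; luminescence normalized to ±virus DMSO controls.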"}
{"compound": "C[C@@H]1O[C@@H](OC[C@H]2O[C@@H](Oc3c(-c4ccc(O)c(O)c4)oc4cc(O)cc(O)c4c3=O)[C@H](O)[C@@H](O)[C@@H]2O)[C@H](O)[C@H](O)[C@H]1O", "activity change": "29.2%"}
{"compound": "Cc1onc(-c2ccccc2)c1-c1ccc(S(N)(=O)=O)cc1", "activity change": "-0.036%"}
{"compound": "CCCCCOC(=O)Nc1nc(=O)n([C@@H]2O[C@H](C)[C@@H](O)[C@H]2O)cc1F", "activity change": "27.2%"}
{"compound": "OCC(O)CS", "note": "(stereo not drawn)", "activity change": "-15.1%"}
{"compound": "Cc1c(I)c(=O)n(-c2ccccc2)n1C", "activity change": "14.5%"}
{"compound": "NC(N)=NCCN1CCCCCCC1", "activity change": "-10.9% [at 0.0343 µM]"}
{"compound": "CC(C)NC[C@@H](O)COc1ccc(CC(N)=O)cc1", "activity change": "-12.1%"}
{"compound": "O=C(O)COC(=O)Cc1ccccc1Nc1c(Cl)cccc1Cl", "activity change": "2.9%"}
{"compound": "O=S1(=O)OC(c2ccc(O)cc2)(c2ccc(O)cc2)c2ccccc21", "activity change": "21.2%"}
{"compound": "C/C=C1\\[C@H]2C=C(C)C[C@]1(N)c1ccc(=O)[nH]c1C2", "activity change": "8.71%"}
{"compound": "COc1ccc(NS(=O)(=O)c2ccc(N)cc2)nn1", "activity change": "6.16%"}
{"compound": "O=C(O)CCCCC1CCSS1", "note": "(stereo not drawn)", "activity change": "41%"}
{"compound": "NC(=O)CC[C@@H](N)C(=O)O", "activity change": "7.3%"}
{"compound": "CC1(C)S[C@@H]2[C@H](N=CN3CCCCCC3)C(=O)N2[C@H]1C(=O)O", "activity change": "6.93%"}
{"compound": "O=C(O)/C=C/c1ccc(Cn2ccnc2)cc1", "activity change": "3.93%"}
{"compound": "C[C@]1(Cn2ccnn2)[C@H](C(=O)O)N2C(=O)C[C@H]2S1(=O)=O", "activity change": "20.2%"}
{"compound": "Cc1cc(=O)[nH]c(=S)[nH]1", "activity change": "1.39%"}
{"compound": "CC(CN(C)C)C(C)(O)Cc1ccc(Cl)cc1", "note": "(stereo not drawn)", "activity change": "-3.88%"}
{"compound": "O=C(O)C(S)C(S)C(=O)O", "note": "(stereo not drawn)", "activity change": "15.2%"}
{"compound": "CC(=O)N[C@H]1[C@H]([C@H](O)[C@H](O)CO)OC(C(=O)O)=C[C@@H]1N=C(N)N", "activity change": "-6.73%"}
{"compound": "C=CCNC(N)=S", "activity change": "10.4%"}
{"compound": "O=C(O)Cc1cn(-c2ccccc2)nc1-c1ccc(Cl)cc1", "activity change": "16.6%"}
{"compound": "O=C(/C=C/c1ccccc1)OCc1ccccc1", "activity change": "5.19%"}
{"compound": "O=C(O)Cc1ccc(CCNS(=O)(=O)c2ccc(Cl)cc2)cc1", "activity change": "-3.96%"}
{"compound": "CCOC(=O)[C@H](CCc1ccccc1)N[C@@H](C)C(=O)N1CCC[C@H]1C(=O)O", "activity change": "18.5%"}
{"compound": "CC(C)CCOC(=O)c1ccc(N(C)C)cc1", "activity change": "6.64%"}
{"compound": "C[n+]1ccccc1/C=N/O", "activity change": "-2.89%"}
{"compound": "C/C=C/C(=O)N(CC)c1ccccc1C", "activity change": "-11.7%"}
{"compound": "Cc1ccsc1C(=CCCN1CCC[C@@H](C(=O)O)C1)c1sccc1C", "activity change": "-15.5%"}
{"compound": "Cc1c(NC(=O)c2cccnc2)c(=O)n(-c2ccccc2)n1C", "activity change": "9.86%"}
{"compound": "OCCN1C[C@H](O)[C@@H](O)[C@H](O)[C@H]1CO", "activity change": "10.2%"}
{"compound": "COc1ccc(Cc2cnc(N)nc2N)cc1OC", "activity change": "4.32%"}
{"compound": "Nc1ccc(S(=O)(=O)c2ccc(N)cc2)cc1", "activity change": "-3.14%"}
{"compound": "CN1CCN(C(=O)C2CCCCC2)CC1", "activity change": "38.2%"}
{"compound": "CC(=O)Oc1cccc(C)c1", "activity change": "4.04%"}
